Here are results for 2 compounds from ChEMBL document CHEMBL3988442, “University of Dundee, Small-Polar-MMV Screening Library” (2021).

For some of these results: Results with a measured potency or affinity are listed apart.

Experiment [1] deals with Protein translocase subunit SecA (Escherichia coli (strain K12)) (UniProt P10408). As to the kind of experiment: Assay to Identify E. coli SecA ATPase Inhibitors. It counts as functional. The note with it: 30 µM. More on the design: scale not given: direction of the effect not stated beside the values.
Protein translocase subunit SecA (Escherichia coli (strain K12)), sequence (P10408 whole entry): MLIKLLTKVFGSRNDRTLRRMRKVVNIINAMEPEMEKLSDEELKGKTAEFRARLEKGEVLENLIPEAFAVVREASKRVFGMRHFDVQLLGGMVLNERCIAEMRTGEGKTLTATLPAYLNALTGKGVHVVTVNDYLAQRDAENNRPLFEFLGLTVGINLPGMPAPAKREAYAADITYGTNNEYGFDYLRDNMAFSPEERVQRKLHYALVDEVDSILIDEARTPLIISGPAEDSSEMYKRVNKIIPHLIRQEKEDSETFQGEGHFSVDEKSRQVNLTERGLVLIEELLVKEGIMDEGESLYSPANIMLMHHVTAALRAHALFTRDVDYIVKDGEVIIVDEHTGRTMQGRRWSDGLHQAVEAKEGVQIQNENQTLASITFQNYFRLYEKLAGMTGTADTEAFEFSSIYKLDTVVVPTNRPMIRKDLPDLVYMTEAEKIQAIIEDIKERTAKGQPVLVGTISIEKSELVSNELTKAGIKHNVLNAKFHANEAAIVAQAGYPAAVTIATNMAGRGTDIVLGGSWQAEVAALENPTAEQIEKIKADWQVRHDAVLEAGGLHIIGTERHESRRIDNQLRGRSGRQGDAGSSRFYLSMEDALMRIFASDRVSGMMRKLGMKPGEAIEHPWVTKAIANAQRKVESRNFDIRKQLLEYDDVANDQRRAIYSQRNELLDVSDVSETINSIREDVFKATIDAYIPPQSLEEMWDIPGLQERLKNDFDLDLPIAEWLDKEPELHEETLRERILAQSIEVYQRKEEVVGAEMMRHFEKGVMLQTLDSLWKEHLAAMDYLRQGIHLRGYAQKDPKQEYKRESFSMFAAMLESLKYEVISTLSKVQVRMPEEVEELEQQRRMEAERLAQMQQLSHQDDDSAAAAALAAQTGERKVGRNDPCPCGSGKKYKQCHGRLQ
Experiment [2] deals with T1, Ubiquitin-activating enzyme e1, putative (Leishmania donovani (strain BPK282A1)) (UniProt E9BSI1).
T1 sequence (whole entry): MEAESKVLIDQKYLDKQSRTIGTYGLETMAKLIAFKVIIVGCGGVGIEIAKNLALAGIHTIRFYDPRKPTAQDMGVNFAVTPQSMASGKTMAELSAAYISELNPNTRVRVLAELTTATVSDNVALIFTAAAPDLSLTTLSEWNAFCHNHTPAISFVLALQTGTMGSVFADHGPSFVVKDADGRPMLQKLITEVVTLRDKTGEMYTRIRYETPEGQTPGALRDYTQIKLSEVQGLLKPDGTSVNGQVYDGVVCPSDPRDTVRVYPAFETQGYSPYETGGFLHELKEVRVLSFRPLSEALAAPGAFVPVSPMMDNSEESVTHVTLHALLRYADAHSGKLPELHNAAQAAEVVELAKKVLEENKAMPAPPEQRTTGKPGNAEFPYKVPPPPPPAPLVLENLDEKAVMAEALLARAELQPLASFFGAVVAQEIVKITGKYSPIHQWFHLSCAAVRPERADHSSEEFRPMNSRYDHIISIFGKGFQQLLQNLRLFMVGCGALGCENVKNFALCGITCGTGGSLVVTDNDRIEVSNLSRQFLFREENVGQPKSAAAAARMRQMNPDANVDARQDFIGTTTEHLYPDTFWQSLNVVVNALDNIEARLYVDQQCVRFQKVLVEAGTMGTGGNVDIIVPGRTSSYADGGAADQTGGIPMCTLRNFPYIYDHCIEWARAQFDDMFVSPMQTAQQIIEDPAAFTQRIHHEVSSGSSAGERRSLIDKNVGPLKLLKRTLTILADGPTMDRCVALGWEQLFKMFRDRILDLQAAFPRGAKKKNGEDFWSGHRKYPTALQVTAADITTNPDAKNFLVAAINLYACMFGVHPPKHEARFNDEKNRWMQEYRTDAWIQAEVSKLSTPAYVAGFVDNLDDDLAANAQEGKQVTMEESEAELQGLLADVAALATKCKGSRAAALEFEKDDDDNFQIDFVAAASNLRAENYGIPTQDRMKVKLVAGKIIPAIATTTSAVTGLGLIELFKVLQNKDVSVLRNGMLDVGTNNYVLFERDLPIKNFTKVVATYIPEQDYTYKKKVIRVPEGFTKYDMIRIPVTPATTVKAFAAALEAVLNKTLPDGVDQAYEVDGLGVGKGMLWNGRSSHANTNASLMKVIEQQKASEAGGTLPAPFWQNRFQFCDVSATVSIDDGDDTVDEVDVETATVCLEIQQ
As to the kind of experiment: Leishmania donovani Ubiquitin Activating Enzyme (LdE1). The following applies: 30 µM. It counts as functional. Details: scale not given: direction of the effect not stated beside the values.

The target in experiment [3] is AMP-activated protein kinase, AMPK (Homo sapiens) (UniProt P54646+O43741+P54619+Q9UGJ0+Q9Y478+Q13131+Q9UGI9). As to the kind of experiment: AMP-dependent Kinase enzyme assay. An in vitro enzyme assay that detects ADP turnover that is directly proportional to AMPK activity. This uses naive AMPK that is activated during the assay with MK-8722. The note with it: 30 µM. More on the design: scale not given: direction of the effect not stated beside the values. Format: functional.

For experiment [4], the target named is Sialic acid-binding Ig-like lectin 9 (Homo sapiens) (UniProt Q9Y336). As to the kind of experiment: Hs-Siglec9 ALPHAscreen SOP 20170721. More on the design: scale not given: direction of the effect not stated beside the values. The note with it: 10 µM. Background: In Alpha technology, singlet oxygen from a donor bead excites a nearby acceptor bead.
Sialic acid-binding Ig-like lectin 9 (Homo sapiens), sequence (Q9Y336 whole entry): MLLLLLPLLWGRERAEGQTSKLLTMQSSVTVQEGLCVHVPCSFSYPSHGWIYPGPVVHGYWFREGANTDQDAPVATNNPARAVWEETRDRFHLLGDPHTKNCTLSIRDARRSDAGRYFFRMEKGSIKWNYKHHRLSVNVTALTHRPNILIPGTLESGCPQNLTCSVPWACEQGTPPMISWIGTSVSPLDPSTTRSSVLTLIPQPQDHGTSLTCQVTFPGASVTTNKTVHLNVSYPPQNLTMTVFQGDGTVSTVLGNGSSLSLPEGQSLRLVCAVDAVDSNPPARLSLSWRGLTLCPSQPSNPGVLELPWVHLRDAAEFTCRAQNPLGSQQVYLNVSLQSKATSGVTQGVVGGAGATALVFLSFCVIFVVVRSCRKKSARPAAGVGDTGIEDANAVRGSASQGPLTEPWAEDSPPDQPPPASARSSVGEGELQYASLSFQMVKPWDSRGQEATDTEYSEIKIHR
Experiment [5] deals with Trypanosoma cruzi. As to the kind of experiment: Trypanosoma cruzi phosphomannomutase and mannose-1-phosphate guanylyltransferase assay. More on the design: scale not given: direction of the effect not stated beside the values. It counts as functional. The following applies: 10 µM.
In experiment [6] the target is T2, Arginase-2, mitochondrial (Homo sapiens) (UniProt P78540).
T2 sequence (whole entry): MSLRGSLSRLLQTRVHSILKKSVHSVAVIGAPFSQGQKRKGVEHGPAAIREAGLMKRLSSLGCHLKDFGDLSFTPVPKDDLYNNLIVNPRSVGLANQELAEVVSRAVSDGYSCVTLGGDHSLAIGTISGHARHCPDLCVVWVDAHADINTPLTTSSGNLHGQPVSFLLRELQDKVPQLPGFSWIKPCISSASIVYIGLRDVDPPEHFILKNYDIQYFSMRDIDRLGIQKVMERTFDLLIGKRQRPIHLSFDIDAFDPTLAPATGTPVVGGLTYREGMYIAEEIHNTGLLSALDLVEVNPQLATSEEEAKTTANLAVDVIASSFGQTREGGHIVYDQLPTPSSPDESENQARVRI
As to the kind of experiment: in vitro enzyme assay to detect the production of urea directly proportional to the activity of Arginase II. Format: functional. More on the design: scale not given: in the data most compounds retested in dose-response had high values.

Experiment [7] concerns the target T3, Proteasome subunit beta (Trypanosoma cruzi) (UniProt O96673).
T3 sequence (whole entry): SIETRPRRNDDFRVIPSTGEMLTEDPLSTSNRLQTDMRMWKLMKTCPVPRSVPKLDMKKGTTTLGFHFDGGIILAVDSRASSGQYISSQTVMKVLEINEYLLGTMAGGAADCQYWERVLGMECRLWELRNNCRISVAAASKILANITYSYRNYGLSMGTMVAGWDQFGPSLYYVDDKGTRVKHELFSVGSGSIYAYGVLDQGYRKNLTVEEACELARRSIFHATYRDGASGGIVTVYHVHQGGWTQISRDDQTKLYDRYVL
As to the kind of experiment: Trypanosoma cruzi proteasome chymotrypsin-like activity (TcProtChymo) assay. Format: functional. More on the design: scale not given: in the data most compounds retested in dose-response had high values. The note with it: 9.37 µM.

The species entered for experiment [8] is Homo sapiens. As to the kind of experiment: To identify inhibition of the IFN signalling (Jak-Stat) pathway via expression of an eGFP reporter gene under the control of an IFN-stimulated response element (ISRE) containing MxA promoter. It counts as functional. Details: scale not given: direction of the effect not stated beside the values. The note with it: 30 µM. A general note: Reporter assays use an easily measured gene product as a stand-in for the process of interest.

For experiment [9], the target named is T4, Tyrosyl-tRNA synthetase, putative (Trypanosoma cruzi (strain CL Brener)) (UniProt Q4DSP6).
T4 sequence (whole entry): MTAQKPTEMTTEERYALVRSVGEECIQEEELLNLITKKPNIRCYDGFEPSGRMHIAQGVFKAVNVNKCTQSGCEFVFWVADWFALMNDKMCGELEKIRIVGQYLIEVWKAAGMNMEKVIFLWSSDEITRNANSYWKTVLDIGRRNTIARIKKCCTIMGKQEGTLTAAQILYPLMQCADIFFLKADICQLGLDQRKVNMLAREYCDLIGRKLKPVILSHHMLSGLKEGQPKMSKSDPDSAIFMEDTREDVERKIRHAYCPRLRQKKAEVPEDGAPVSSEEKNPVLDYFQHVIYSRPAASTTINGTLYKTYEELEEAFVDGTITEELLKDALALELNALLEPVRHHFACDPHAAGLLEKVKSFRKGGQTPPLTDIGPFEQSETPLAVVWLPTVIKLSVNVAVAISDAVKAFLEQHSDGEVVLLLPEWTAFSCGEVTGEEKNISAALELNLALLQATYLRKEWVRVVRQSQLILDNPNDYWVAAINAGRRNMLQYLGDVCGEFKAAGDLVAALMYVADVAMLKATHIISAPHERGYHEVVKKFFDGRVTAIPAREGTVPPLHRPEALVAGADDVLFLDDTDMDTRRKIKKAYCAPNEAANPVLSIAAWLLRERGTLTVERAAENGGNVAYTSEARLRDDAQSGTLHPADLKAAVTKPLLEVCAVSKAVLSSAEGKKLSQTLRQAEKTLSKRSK
As to the kind of experiment: Trypanosoma cruzi tyrosyl tRNA synthetase (TcYRS) _High Tyrosine SOP. Format: functional. Details: scale not given: in the data most compounds retested in dose-response had high values. The following applies: 30 µM.

For experiment [10], the target named is T4, Tyrosyl-tRNA synthetase, putative (Trypanosoma cruzi (strain CL Brener)). As to the kind of experiment: Trypanosoma cruzi tyrosyl tRNA synthetase (TcYRS) SOP. Format: functional. Details: scale not given: direction of the effect not stated beside the values. The following applies: 30 µM.
Experiment [11] deals with Chromo domain-containing protein 1 (Saccharomyces cerevisiae (strain ATCC 204508 / S288c) (Baker's yeast)) (UniProt P32657). As to the kind of experiment: ScCHD-1 Enzyme Inhibition Assay. More on the design: scale not given: in the data most compounds retested in dose-response had high values. It counts as functional. The note with it: 30 µM.
Chromo domain-containing protein 1 (Saccharomyces cerevisiae (strain ATCC 204508 / S288c) (Baker's yeast)), sequence (P32657 whole entry, the tested form may be a part): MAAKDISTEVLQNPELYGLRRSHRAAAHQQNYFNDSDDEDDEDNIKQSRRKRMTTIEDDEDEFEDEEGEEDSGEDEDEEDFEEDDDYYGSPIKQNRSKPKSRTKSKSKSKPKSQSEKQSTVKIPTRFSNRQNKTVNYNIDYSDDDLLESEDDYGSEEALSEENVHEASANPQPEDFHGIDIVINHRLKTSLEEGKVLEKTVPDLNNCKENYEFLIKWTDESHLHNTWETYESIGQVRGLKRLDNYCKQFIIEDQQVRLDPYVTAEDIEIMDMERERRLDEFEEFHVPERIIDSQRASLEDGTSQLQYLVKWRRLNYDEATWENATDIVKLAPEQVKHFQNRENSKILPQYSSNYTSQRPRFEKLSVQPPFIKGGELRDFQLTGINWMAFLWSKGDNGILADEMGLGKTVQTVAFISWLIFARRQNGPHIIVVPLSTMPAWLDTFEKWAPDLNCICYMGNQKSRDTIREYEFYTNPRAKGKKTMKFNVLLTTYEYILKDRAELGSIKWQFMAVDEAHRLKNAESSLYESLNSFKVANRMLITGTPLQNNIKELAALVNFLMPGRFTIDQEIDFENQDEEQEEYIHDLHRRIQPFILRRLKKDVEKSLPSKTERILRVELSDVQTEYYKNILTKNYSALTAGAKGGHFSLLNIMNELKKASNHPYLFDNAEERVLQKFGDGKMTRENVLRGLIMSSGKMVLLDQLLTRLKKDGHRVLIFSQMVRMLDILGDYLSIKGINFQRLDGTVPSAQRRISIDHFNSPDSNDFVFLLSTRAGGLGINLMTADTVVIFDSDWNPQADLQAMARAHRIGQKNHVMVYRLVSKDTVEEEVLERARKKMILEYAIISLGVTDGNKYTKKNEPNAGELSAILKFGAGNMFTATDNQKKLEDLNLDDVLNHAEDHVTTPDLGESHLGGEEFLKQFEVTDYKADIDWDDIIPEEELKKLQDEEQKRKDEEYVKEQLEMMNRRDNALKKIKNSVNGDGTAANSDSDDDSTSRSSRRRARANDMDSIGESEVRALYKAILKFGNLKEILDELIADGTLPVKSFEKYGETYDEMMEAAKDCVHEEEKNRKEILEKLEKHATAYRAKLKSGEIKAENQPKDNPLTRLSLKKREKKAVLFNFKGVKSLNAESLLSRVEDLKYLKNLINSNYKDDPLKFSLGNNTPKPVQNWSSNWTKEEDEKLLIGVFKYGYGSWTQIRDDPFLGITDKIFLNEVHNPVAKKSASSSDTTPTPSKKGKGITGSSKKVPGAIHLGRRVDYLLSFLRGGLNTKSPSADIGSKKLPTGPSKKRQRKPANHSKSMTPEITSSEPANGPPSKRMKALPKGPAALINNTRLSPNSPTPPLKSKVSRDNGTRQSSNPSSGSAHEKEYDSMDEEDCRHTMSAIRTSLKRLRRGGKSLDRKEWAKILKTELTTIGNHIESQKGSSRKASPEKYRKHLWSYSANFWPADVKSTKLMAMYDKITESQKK
Experiment [12] has as its target T5, Methionyl-tRNA synthetase, putative (Leishmania donovani (strain BPK282A1)) (UniProt E9BF75).
T5 sequence (whole entry): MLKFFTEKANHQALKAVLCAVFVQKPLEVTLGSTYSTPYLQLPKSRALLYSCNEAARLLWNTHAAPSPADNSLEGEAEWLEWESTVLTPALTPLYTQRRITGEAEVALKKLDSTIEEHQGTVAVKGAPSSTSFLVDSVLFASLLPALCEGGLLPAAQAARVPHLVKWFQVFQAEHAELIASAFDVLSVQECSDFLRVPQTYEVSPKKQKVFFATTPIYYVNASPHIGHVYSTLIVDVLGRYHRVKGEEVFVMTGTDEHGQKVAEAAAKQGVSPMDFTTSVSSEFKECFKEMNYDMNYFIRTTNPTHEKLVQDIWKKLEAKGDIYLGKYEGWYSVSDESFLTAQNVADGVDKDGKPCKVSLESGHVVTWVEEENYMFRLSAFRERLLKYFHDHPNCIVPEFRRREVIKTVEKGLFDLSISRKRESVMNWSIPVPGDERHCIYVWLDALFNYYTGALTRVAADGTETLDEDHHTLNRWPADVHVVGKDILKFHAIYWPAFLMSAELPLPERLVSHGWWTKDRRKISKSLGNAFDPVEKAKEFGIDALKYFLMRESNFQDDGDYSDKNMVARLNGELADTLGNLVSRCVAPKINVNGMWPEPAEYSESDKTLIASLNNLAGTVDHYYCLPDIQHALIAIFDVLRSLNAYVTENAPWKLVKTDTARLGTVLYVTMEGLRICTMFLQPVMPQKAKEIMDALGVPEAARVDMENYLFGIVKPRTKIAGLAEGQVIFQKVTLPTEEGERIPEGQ
As to the kind of experiment: Leishmania donovani Methionine tRNA synthetase (LdMetRS):v7. Dose response assay. Format: functional. Details: conc 80 nM, time 150 minutes.

With `COc1ccccc1Oc1ncccc1CNC(=O)[C@@H](C)NC(C)=O`, the Percent Effect in experiment [1] is -1.21%; in [2], -4.17%; in [3] it was -4.59%; in experiment [4] it was -7.34%; in experiment [5], -3.98%; in experiment [6] (30 µM), 4.87%. Besides, the Percent Effect in experiment [6] (33.3 µM) was 2.21%; in [7], -0.526%; in [8], 2.14%; in [9] it was 2.1%; in experiment [10] it was -2.56%; in experiment [11], 2.74%.
On to `FC1(F)CCN(Cc2ccccn2)CC12CCN(c1cccnc1)C2` (stereo not given), for which the PXC50 in experiment [12] (MAX_EFFECT 3.800475059) and in [12] (MAX_EFFECT 6.161971831) was below 4 throughout. Besides, the Percent Effect in [1] was -7.19%; in [2], 2.7%; in experiment [3] it was 114%; in experiment [4] it was -3.38%; in experiment [5], -1.86%; in [6] (33.3 µM), 2.87%. In addition, the Percent Effect in [7] is 0.369%; in experiment [8], 49.7%; in experiment [9], -3.24%; in experiment [10] it was -2.56%; in [11], -1.38%.
